Results: the supplement of paper PMC10646978
± gives the standard deviation.

Assays:
Conditions in all cases: modulator concentration 10 µM
[1] = tested on: RAW-Dual (murine macrophage reporter line); test: NF-kB reporter (SEAP) activity fold change vs agonist alone; higher = enhanced NF-kB activity
Procedure, shortened: (§1)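 RAW-Dual murine macrophage reporter cells were plated at 50 000 per well in 384-well plates, pin-transferred compound to 10 μM final, and pre-incubated for 1 hour at 37 °C before a PRR agonist was added and the cells incubated overnight. NF-κB activity was read from supernatant SEAP with QUANTI-Blue at 620 nm absorbance, and IRF activity from Lucia luciferase with QUANTI-Luc by luminescence. Each signal was expressed as fold change by dividing by the mean agonist-only control on the same plate. Two replicate plates were averaged, with errors obtained by propagation.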

[2] = tested on: RAW-Dual (murine macrophage reporter line); test: IRF reporter (Lucia luciferase) activity fold change vs agonist alone; higher = enhanced IRF activity
Procedure, shortened: as §1

[3] = tested on: RAW-Dual (murine macrophage reporter line); test: viability score (confluency relative to resting cells, overnight) (fraction); higher = more viable, active = viable (0.7 or more)
Procedure, shortened: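 RAW-Dual macrophages in 384-well plates were exposed overnight to compound at 10 μM final. Confluency was imaged with IncuCyte, and two confluency masks were generated with IncuCyte software over all imaged wells. The viability score is confluency expressed relative to resting cells. Compounds were called viable if both masks exceeded 70% of resting cells.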

[4] = agonist: CpG ODN 1826 0.5 ug/mL

**Q.** `COc1ccccc1C(=O)Nc1ccc(-c2nc3cc(C)ccc3o2)cc1` was tested. Which NF-kB reporter [1, 4] did it give?
**A.** 0.794 ± 0.063

**Q.** What about the NF-kB reporter ([1]; agonist: LPS 0.1 ug/mL) of the same compound?
**A.** 0.996 ± 0.051

**Q.** What about the NF-kB reporter ([1]; agonist: MPLA […]) of the same compound?
**A.** 1.12 ± 0.11

**Q.** And the IRF reporter ([2]; agonist: 3'3'-cGAMP 10 ug/mL)?
**A.** 0.803 ± 0.039

**Q.** What about the IRF reporter ([2]; agonist: LPS 0.1 ug/mL) of the same compound?
**A.** 1.55 ± 0.11

**Q.** What about the IRF reporter ([2]; agonist: MPLA […]) of the same compound?
**A.** 1.62 ± 0.14

**Q.** What about the viability score [3] of the same compound?
**A.** 0.975 (active)

**Q.** Which NF-kB reporter [1, 4] does the source give for `Cc1c(NC(=S)NC(=O)c2ccccc2[N+](=O)[O-])cccc1-c1nc2ccccc2o1` here?
**A.** 0.898 ± 0.074

**Q.** And the NF-kB reporter ([1]; agonist: LPS 0.1 ug/mL)?
**A.** 1 ± 0.073

**Q.** And the NF-kB reporter ([1]; agonist: MPLA […])?
**A.** 1.05 ± 0.11

**Q.** What about the IRF reporter ([2]; agonist: 3'3'-cGAMP 10 ug/mL) of the same compound?
**A.** 0.649 ± 0.093

**Q.** And the IRF reporter ([2]; agonist: LPS 0.1 ug/mL)?
**A.** 1.04 ± 0.15

**Q.** What about the IRF reporter ([2]; agonist: MPLA […]) of the same compound?
**A.** 1.07 ± 0.31

**Q.** What about the viability score [3] of the same compound?
**A.** 1 (active)

**Q.** With `CCOC(=O)c1ccc2nc(NC(=O)c3ccco3)sc2c1` as the compound, how does the NF-kB reporter [1, 4] read?
**A.** 0.971 ± 0.079

**Q.** And the NF-kB reporter ([1]; agonist: LPS 0.1 ug/mL)?
**A.** 0.876 ± 0.064

**Q.** What about the NF-kB reporter ([1]; agonist: MPLA […]) of the same compound?
**A.** 1.13 ± 0.14

**Q.** What about the IRF reporter ([2]; agonist: 3'3'-cGAMP 10 ug/mL) of the same compound?
**A.** 0.996 ± 0.051

**Q.** And the IRF reporter ([2]; agonist: LPS 0.1 ug/mL)?
**A.** 1.35 ± 0.19

**Q.** And the IRF reporter ([2]; agonist: MPLA […])?
**A.** 1.58 ± 0.3

**Q.** And the viability score [3]?
**A.** 1.01 (active)

**Q.** For `CCCC(=O)Nc1ccc(OCC(O)CNC(C)C)c(C(C)=O)c1.Cl` (stereo unspecified), which NF-kB reporter [1, 4] is on record?
**A.** 1.14 ± 0.1

**Q.** And the NF-kB reporter ([1]; agonist: LPS 0.1 ug/mL)?
**A.** 1.03 ± 0.05

**Q.** What about the NF-kB reporter ([1]; agonist: MPLA […]) of the same compound?
**A.** 0.983 ± 0.022

**Q.** And the IRF reporter ([2]; agonist: 3'3'-cGAMP 10 ug/mL)?
**A.** 0.94 ± 0.054

**Q.** And the IRF reporter ([2]; agonist: LPS 0.1 ug/mL)?
**A.** 1.01 ± 0.12

**Q.** What about the IRF reporter ([2]; agonist: MPLA […]) of the same compound?
**A.** 0.864 ± 0.11

**Q.** And the viability score [3]?
**A.** 0.999 (active)

**Q.** `COC(=O)C1=C(C)NC(C)=C(C(=O)O[C@@H]2CCCN(Cc3ccccc3)C2)[C@@H]1c1cccc([N+](=O)[O-])c1.Cl` was tested. Which NF-kB reporter [1, 4] did it give?
**A.** 0.323 ± 0.024

**Q.** And the NF-kB reporter ([1]; agonist: LPS 0.1 ug/mL)?
**A.** 0.587 ± 0.034

**Q.** What about the NF-kB reporter ([1]; agonist: MPLA […]) of the same compound?
**A.** 1.31 ± 0.036

**Q.** And the IRF reporter ([2]; agonist: 3'3'-cGAMP 10 ug/mL)?
**A.** 0.31 ± 0.018

**Q.** And the IRF reporter ([2]; agonist: LPS 0.1 ug/mL)?
**A.** 1.05 ± 0.12

**Q.** And the IRF reporter ([2]; agonist: MPLA […])?
**A.** 1.25 ± 0.18

**Q.** What about the viability score [3] of the same compound?
**A.** 0.997 (active)

**Q.** With `O=C(O)CCC(=O)Nc1ccc(Br)cc1C(=O)c1ccc(Cl)cc1` as the compound, how does the NF-kB reporter [1, 4] read?
**A.** 0.993 ± 0.08

**Q.** What about the NF-kB reporter ([1]; agonist: LPS 0.1 ug/mL) of the same compound?
**A.** 1.05 ± 0.058

**Q.** And the NF-kB reporter ([1]; agonist: MPLA […])?
**A.** 0.951 ± 0.066

**Q.** What about the IRF reporter ([2]; agonist: 3'3'-cGAMP 10 ug/mL) of the same compound?
**A.** 0.986 ± 0.031

**Q.** And the IRF reporter ([2]; agonist: LPS 0.1 ug/mL)?
**A.** 1.31 ± 0.19

**Q.** And the IRF reporter ([2]; agonist: MPLA […])?
**A.** 1.08 ± 0.18

**Q.** What about the viability score [3] of the same compound?
**A.** 1.01 (active)

**Q.** What does the source list for `COC(=O)Nc1nc2cc(C(=O)c3cccs3)ccc2[nH]1` [Prestw-100]?
**A.** NF-kB reporter [1, 4]: 2.4 ± 0.14; NF-kB reporter ([1]; agonist: LPS 0.1 ug/mL): 1.31 ± 0.094; NF-kB reporter ([1]; agonist: MPLA […]): 1.98 ± 0.13; IRF reporter ([2]; agonist: 3'3'-cGAMP 10 ug/mL): 0.101 ± 0.0035; IRF reporter ([2]; agonist: LPS 0.1 ug/mL): 1.86 ± 0.18; IRF reporter ([2]; agonist: MPLA […]): 2.05 ± 0.19; viability score [3]: 0.715 (active)

**Q.** Which results are given for `O=C1CCCc2nn(-c3ccccc3)nc21`?
**A.** NF-kB reporter [1, 4]: 1.02 ± 0.086; NF-kB reporter ([1]; agonist: LPS 0.1 ug/mL): 1.05 ± 0.14; NF-kB reporter ([1]; agonist: MPLA […]): 1.09 ± 0.12; IRF reporter ([2]; agonist: 3'3'-cGAMP 10 ug/mL): 1 ± 0.049; IRF reporter ([2]; agonist: LPS 0.1 ug/mL): 1.17 ± 0.14; IRF reporter ([2]; agonist: MPLA […]): 1.21 ± 0.19; viability score [3]: 1.03 (active)

**Q.** Which results are given for `CC(C)n1cnc(S(=O)(=O)N2CCC(S(=O)(=O)c3nccn3C)CC2)c1`?
**A.** NF-kB reporter [1, 4]: 0.36 ± 0.028; NF-kB reporter ([1]; agonist: LPS 0.1 ug/mL): 0.842 ± 0.067; NF-kB reporter ([1]; agonist: MPLA […]): 0.663 ± 0.048; IRF reporter ([2]; agonist: 3'3'-cGAMP 10 ug/mL): 0.935 ± 0.026; IRF reporter ([2]; agonist: LPS 0.1 ug/mL): 1.34 ± 0.14; IRF reporter ([2]; agonist: MPLA […]): 1.14 ± 0.084; viability score [3]: 0.878 (active)

**Q.** For `CCN(CC)c1ccc(C=C(C#N)C#N)c(OC(C)=O)c1`, which NF-kB reporter [1, 4] is on record?
**A.** 1.07 ± 0.064

**Q.** And the NF-kB reporter ([1]; agonist: LPS 0.1 ug/mL)?
**A.** 0.895 ± 0.065

**Q.** What about the NF-kB reporter ([1]; agonist: MPLA […]) of the same compound?
**A.** 0.884 ± 0.057

**Q.** What about the IRF reporter ([2]; agonist: 3'3'-cGAMP 10 ug/mL) of the same compound?
**A.** 0.76 ± 0.034

**Q.** And the IRF reporter ([2]; agonist: LPS 0.1 ug/mL)?
**A.** 0.995 ± 0.069

**Q.** What about the IRF reporter ([2]; agonist: MPLA […]) of the same compound?
**A.** 0.977 ± 0.12

**Q.** And the viability score [3]?
**A.** 1.01 (active)

**Q.** Which NF-kB reporter [1, 4] does the source give for `Oc1ccc(C=Cc2cc(O)cc(O)c2)cc1` here?
**A.** 0.984 ± 0.074

**Q.** And the NF-kB reporter ([1]; agonist: LPS 0.1 ug/mL)?
**A.** 0.848 ± 0.042

**Q.** And the NF-kB reporter ([1]; agonist: MPLA […])?
**A.** 1.23 ± 0.029

**Q.** And the IRF reporter ([2]; agonist: 3'3'-cGAMP 10 ug/mL)?
**A.** 0.493 ± 0.028

**Q.** And the IRF reporter ([2]; agonist: LPS 0.1 ug/mL)?
**A.** 0.48 ± 0.087

**Q.** And the IRF reporter ([2]; agonist: MPLA […])?
**A.** 0.403 ± 0.084

**Q.** And the viability score [3]?
**A.** 0.904 (active)

**Q.** With `O=S1(=O)Nc2c(ccc3cccnc23)-c2ccccc21` as the compound, how does the NF-kB reporter [1, 4] read?
**A.** 0.603 ± 0.086

**Q.** And the NF-kB reporter ([1]; agonist: LPS 0.1 ug/mL)?
**A.** 1.38 ± 0.1

**Q.** What about the NF-kB reporter ([1]; agonist: MPLA […]) of the same compound?
**A.** 2.34 ± 0.22

**Q.** What about the IRF reporter ([2]; agonist: 3'3'-cGAMP 10 ug/mL) of the same compound?
**A.** 15 ± 0.57

**Q.** And the IRF reporter ([2]; agonist: LPS 0.1 ug/mL)?
**A.** 0.755 ± 0.23

**Q.** And the IRF reporter ([2]; agonist: MPLA […])?
**A.** 0.29 ± 0.079

**Q.** And the viability score [3]?
**A.** 0.671 (inactive)

**Q.** What does the source list for `CCCCSc1nnc2c(n1)OC(c1cccc(O)c1)Nc1ccc(Br)cc1-2` (stereo unspecified)?
**A.** NF-kB reporter [1, 4]: 0.765 ± 0.063; NF-kB reporter ([1]; agonist: LPS 0.1 ug/mL): 0.954 ± 0.073; NF-kB reporter ([1]; agonist: MPLA […]): 0.996 ± 0.14; IRF reporter ([2]; agonist: 3'3'-cGAMP 10 ug/mL): 0.644 ± 0.031; IRF reporter ([2]; agonist: LPS 0.1 ug/mL): 0.931 ± 0.065; IRF reporter ([2]; agonist: MPLA […]): 0.866 ± 0.075; viability score [3]: 1.02 (active)
